The full ranking holds about 68,000 sequences; the median of “fluorescence intensity (a.u.)” is about 9,100, and the highest 2% start at about 16,000. This excerpt belongs to a sample that is enriched for the highest values.

Sequence of OsWRKY34 (Q0JBA9 entry or part of it): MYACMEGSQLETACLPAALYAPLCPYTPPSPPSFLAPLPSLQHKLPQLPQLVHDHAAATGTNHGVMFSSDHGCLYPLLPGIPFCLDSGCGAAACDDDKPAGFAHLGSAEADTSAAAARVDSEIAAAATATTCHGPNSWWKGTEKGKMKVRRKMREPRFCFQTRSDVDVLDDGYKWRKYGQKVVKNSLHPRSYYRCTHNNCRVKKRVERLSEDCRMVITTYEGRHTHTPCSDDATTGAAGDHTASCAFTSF

The target in this assay is OsWRKY34 (Oryza sativa, UniProt Q0JBA9 1-250). Put plainly: protein-binding microarray (RPBM); PBS, 2% BSA, 51.3 ng/ul salmon testes DNA, 50 uM zinc acetate, 200 nM TF, 25 C, 1 h; high values mean tight binding. The following applies: protein: recombinant; tags: N-terminal polyhistidine and DsRed monomer fusion (pET32a); label: CyDye5-dUTP incorporated in the synthesized complementary strand; 3' TTTTT single-stranded linker to array surface; dsDNA, one strand shown. The method, boiled down:
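Per-feature fluorescence intensity (arbitrary units), read on an Axon 4000B scanner, is the binding signal. Transcription factors carrying an N-terminal polyhistidine tag and DsRed fusion were expressed in E. coli BL21-CodonPlus and purified on Ni–NTA. A custom Agilent array, made double-stranded by primer extension with Cy5-dUTP and blocked with 2% BSA, was incubated with 200 nM protein in PBS, 2% BSA, salmon testes DNA and 50 µM zinc acetate at 25 °C for 1 h and then washed.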
As to “TAGCACTAAAACGAGAGGCCTTTTGATTTAGATTTTGCCACGGAGTCACCTAGTGCAG”, the binding signal was 21900 fluorescence intensity (a.u.).

As to “GTCACCATCAAAATAGCTTCATATCTTCCCTGGAAATTTTCGGAGTCACCTAGTGCAG”, the binding signal is 8160 fluorescence intensity (a.u.).

In the case of “TCGTTCTTGGCTGGGTTTGGTTTGGTTTGGTTTGGTCTCGCGGAGTCACCTAGTGCAG”, the binding signal is 45500 fluorescence intensity (a.u.).

Take “TTTTGTCCTTCAACCTGTTGAAGTTGTTTTCAGTTGTTCACGGAGTCACCTAGTGCAG”: the binding signal was 11600 fluorescence intensity (a.u.).

“AATGGTCAAACATGTGAGAAAAAGTCAACGGCGTTATCTACGGAGTCACCTAGTGCAG”: the binding signal is 15500 fluorescence intensity (a.u.).

“GACTATCTTGTCGTTCGGTCCAAAAACCGGCGCCTTATGACGGAGTCACCTAGTGCAG”: the binding signal was 8300 fluorescence intensity (a.u.).

For “CTGTATTTGACTGTTACTGCTTTTGGATTTTGTTTCATTTCGGAGTCACCTAGTGCAG”, the binding signal was 10800 fluorescence intensity (a.u.).

For the sequence “CTGATGTCTGAACGACTGTACCCGACGTTGTTGATTGCTTCGGAGTCACCTAGTGCAG”, the binding signal is 9820 fluorescence intensity (a.u.).

With “CATCTTTGTGGTTGTGTGGGTGTGTGTGTATATATATACCCGGAGTCACCTAGTGCAG”, the binding signal was 8180 fluorescence intensity (a.u.).

Consider “TTGTCTTCCTTTGTTTCGACTGGTCCAGTTTCGTCCTCTCCGGAGTCACCTAGTGCAG”, for which the binding signal is 10300 fluorescence intensity (a.u.).

For “TGTTGACTTTTTAAAACATGTTTGACCGTTCATATTATTCCGGAGTCACCTAGTGCAG”, the binding signal was 15700 fluorescence intensity (a.u.).

With “GGGATTGGATTGGGTTGGGTTGGATTGGAGAGAGAGAATGCGGAGTCACCTAGTGCAG”, the binding signal is 31400 fluorescence intensity (a.u.).

Turning to “GCGGGTGGGTCTAGAGATTTTTTTTATTTGTTAATTGGATCGGAGTCACCTAGTGCAG”, the binding signal is 10400 fluorescence intensity (a.u.).

For the sequence “GGTTTGGTTTTGTTTAGTGGGTTAGAAGCCAATGAGAGCACGGAGTCACCTAGTGCAG”, the binding signal was 10300 fluorescence intensity (a.u.).

For the sequence “GCGAACTCCGAGCGCGGAGGTTGAGGCGGCGGCGAGCGTGCGGAGTCACCTAGTGCAG”, the binding signal is 9820 fluorescence intensity (a.u.).

With “TATACCTCTCTCTCTCTCTCTCTCTCTCTCTCTCTCTCTTCGGAGTCACCTAGTGCAG”, the binding signal is 8280 fluorescence intensity (a.u.).

Take “GTTTCATAATCCTGTGTTCTTTTTGTTTACTATGGTTTTGCGGAGTCACCTAGTGCAG”: the binding signal was 11000 fluorescence intensity (a.u.).

Take “CATCCCTAGTCGGCGTCTTGTCATCGCCGCCCCAATCTCGCGGAGTCACCTAGTGCAG”: the binding signal is 8260 fluorescence intensity (a.u.).

Regarding “GTGGCGGCGGAGGAGGTGGGATGGGGATTTGATGATGGCCCGGAGTCACCTAGTGCAG”, the binding signal is 8320 fluorescence intensity (a.u.).

Turning to “GGGAAGGGGAGGGGTGGGCGGAAGGGGACGCCGGTGGTGGCGGAGTCACCTAGTGCAG”, the binding signal is 17900 fluorescence intensity (a.u.).

As for “TACTGTCTGTCAACACACTTCATGATTTCTCATCAAATATCGGAGTCACCTAGTGCAG”, the binding signal is 10400 fluorescence intensity (a.u.).

With “TCTGACACCTATCTCTCCTGGATTCTCCATGCTTTCTTTCCGGAGTCACCTAGTGCAG”, the binding signal was 10300 fluorescence intensity (a.u.).

With “TCTACACAATTCAAAATCCGGCCCTGTTTATTTTGTACTACGGAGTCACCTAGTGCAG”, the binding signal was 8420 fluorescence intensity (a.u.).

Consider “CCATATCGTTTTGACGTTTTTAGTGTAGGTCAATTTATAGCGGAGTCACCTAGTGCAG”, for which the binding signal was 8170 fluorescence intensity (a.u.).

Regarding “CTCCTCTTCTTCTCTTCTCCTTCGTTGGGCGTGGGCGTCGCGGAGTCACCTAGTGCAG”, the binding signal is 12400 fluorescence intensity (a.u.).

For the sequence “TGTTATTATTGCCGTTGTCTTTATTTTTCTTTTTTGAAAACGGAGTCACCTAGTGCAG”, the binding signal was 9580 fluorescence intensity (a.u.).

As to “TGTCCGGTATTTTAAGTTTAGGGTGAGTAATATCTGGTTTCGGAGTCACCTAGTGCAG”, the binding signal is 10600 fluorescence intensity (a.u.).

As to “AAACTAATTTTCTGTGACACTTCCAAGTGCATACCGGAGTCGGAGTCACCTAGTGCAG”, the binding signal is 8660 fluorescence intensity (a.u.).

On to “TTAACTCGACAGTTTGTGTGTGATTTCAGTACTACCACGACGGAGTCACCTAGTGCAG”, for which the binding signal is 10400 fluorescence intensity (a.u.).

Take “TGAGGGCTGCTGTGCTATTCTTCCTGGACATCTCTGGGTCCGGAGTCACCTAGTGCAG”: the binding signal is 8650 fluorescence intensity (a.u.).

Take “GCTTTGTTCTGATTCCTTCACAGTTATTTGATATTTTCCTCGGAGTCACCTAGTGCAG”: the binding signal is 8710 fluorescence intensity (a.u.).

For “AGGGCGGTGGGGCGGCAAGGGACCAGATGGTGGGGCGGCACGGAGTCACCTAGTGCAG”, the binding signal is 11100 fluorescence intensity (a.u.).

For the sequence “GGCGGCGGCGGCGGCGGAGGTTGGGAAGGAGAGGGAGGGGCGGAGTCACCTAGTGCAG”, the binding signal was 11800 fluorescence intensity (a.u.).

For “GGTGGGAGTGCGCATTGAGGATAAGCCACTGATGACGTCTCGGAGTCACCTAGTGCAG”, the binding signal was 8600 fluorescence intensity (a.u.).

Regarding “ATAGTCATTTATTTTGTGCTCTCGTATTTTTTTTCTGTTTCGGAGTCACCTAGTGCAG”, the binding signal was 9540 fluorescence intensity (a.u.).

Take “CATCTCCTCCGTTTTCCGCGCACATGTTTTTTAAACTGCTCGGAGTCACCTAGTGCAG”: the binding signal is 10400 fluorescence intensity (a.u.).

Consider “ACTTAGCAGCACTTGTCCCGTTCTCCTGAAGACAGTCCAACGGAGTCACCTAGTGCAG”, for which the binding signal is 9480 fluorescence intensity (a.u.).

Consider “TAATGTATTCCGGCAAATGAATATGTTGTTTGACTTTTTTCGGAGTCACCTAGTGCAG”, for which the binding signal was 10300 fluorescence intensity (a.u.).

As to “ATATATATATATATATATATAGACGTATTCCTGTATCCGCCGGAGTCACCTAGTGCAG”, the binding signal was 21000 fluorescence intensity (a.u.).

With “GCGTTGAGGGCAGGCGGCGGCGCTTGGTGGCGGTGGGGCACGGAGTCACCTAGTGCAG”, the binding signal is 8370 fluorescence intensity (a.u.).

“GGAGGGTGGAGGGCGGAGGACGGAGGTGGTGGCGCCGCGCCGGAGTCACCTAGTGCAG”: the binding signal was 9550 fluorescence intensity (a.u.).

Take “AGTTTTAAGGAGGGAGTTGATGGTGGGATTGGTCATGGGACGGAGTCACCTAGTGCAG”: the binding signal was 8620 fluorescence intensity (a.u.).

(Values after paper PMC7819943, “Rice protein-binding microarrays: a tool to detect cis-acting elements near promoter regions in rice”.)
